An excerpt weighted towards active compounds, which were near 2.6% of everything screened.
PRMT1 inh = PRMT1 (human) inhibition, primary screen; recombinant PRMT1, activity-based probe fluorescence polarization; inhibition, % at 2.79 µM; 370,000 tested, 1.3% active;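 active = inhibition above about 21% made by adding two undisclosed values, limit read from the data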
PAD4 inh = blocks human protein arginine deiminase 4. recombinant PAD4, RCA probe fluorescence polarization. inhibition, % at 6.36 µM. Q9UM07. 330,000 tested, 0.41% active. AID 485272;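 active = percent inhibition above a cutoff equal to the mean of all tested compounds plus 3 SD, cut at about 15% in these data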
TCR CD3 inh = human TCR-CD3 binding inhibition; 360,000 tested, 0.37% active; inhibition, % at 9.4 µM; TAMRA-labeled TCR probe fluorescence, biochemical; in the data active = inhibition above about 19%;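 also: recombinant mutant TCR 2C K166C tagged with TAMRA read by polarization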
SIAE inh = inhibitors of human sialic acid acetylesterase SIAE | AID 1053197 | inhibition, % at 9.66 µM | SIAE FP-Rh probe binding, fluorescence polarization | Q9HAT2 | 370,000 tested, 0.69% active;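 active = inhibition above a cutoff: mean of compounds within the control limits plus 3 SD of those, cut at about 17% in these data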
Target sequence (Q9HAT2 whole entry, looked up): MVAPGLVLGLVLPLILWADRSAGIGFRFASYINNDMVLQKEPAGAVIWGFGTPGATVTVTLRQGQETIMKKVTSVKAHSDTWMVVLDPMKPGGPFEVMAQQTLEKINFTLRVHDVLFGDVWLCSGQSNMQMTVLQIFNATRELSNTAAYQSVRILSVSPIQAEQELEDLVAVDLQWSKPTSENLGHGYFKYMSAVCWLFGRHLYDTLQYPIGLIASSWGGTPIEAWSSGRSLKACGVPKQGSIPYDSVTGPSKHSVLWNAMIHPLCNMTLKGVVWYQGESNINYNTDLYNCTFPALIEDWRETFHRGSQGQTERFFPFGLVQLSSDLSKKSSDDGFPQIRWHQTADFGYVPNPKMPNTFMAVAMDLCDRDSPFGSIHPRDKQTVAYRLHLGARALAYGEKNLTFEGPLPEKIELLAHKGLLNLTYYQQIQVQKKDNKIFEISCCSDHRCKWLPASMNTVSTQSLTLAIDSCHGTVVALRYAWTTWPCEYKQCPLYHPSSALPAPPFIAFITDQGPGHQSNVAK
PME-1 inh = blocks human protein phosphatase methylesterase 1. Q9Y570. recombinant PME-1, FP-Rh probe fluorescence polarization. inhibition, % at 5.9 µM. 320,000 tested, 0.53% active. AID 2130;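 active = inhibition above the campaign mean of all compounds plus 3 SD, cut at about 26% in these data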;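 also: competitive labeling of PME-1 active site by serine hydrolase directed probe; inhibitors block probe labeling so polarization falls and inhibition rises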
Fam108B counter = counter-screen for RBBP9 inhibitors: inhibitors of mouse Fam108B. recombinant Fam108B, FP-Rh probe fluorescence polarization. inhibition, % at 9.51 µM. 300,000 tested, 0.33% active. AID 1947;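 active = inhibition above the screen mean inhibition plus 3 SD, computed separately per campaign, cut at about 18% in these data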;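 also: inhibitors lower polarization as less probe binds the enzyme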
SIAE inh conf = human SIAE inhibition, confirmation; SIAE FP-Rh activity-based probe, fluorescence polarization; 2,300 tested, 13% active; inhibition, % at 9.66 µM; shares compounds with SIAE inh;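 active = mean inhibition of the replicates above the hit cutoff set in the primary screen, cut at about 17% in these data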;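 also: inhibitors lower polarization as more probe stays unbound to SIAE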
Hits are given with their value; . = inactive; / = no result given.

SMILES	PRMT1 inh	PAD4 inh	TCR CD3 inh	SIAE inh	PME-1 inh	Fam108B counter	SIAE inh conf
CCOc1ccc(N2C(=O)CC(NCc3ccc(S(N)(=O)=O)cc3)C2=O)cc1 (centres undefined)	.	.	.	.	.	.	/
Cn1cc(S(=O)(=O)N2CCc3ccccc32)cc1C(=O)NC1CCCCC1	.	.	.	.	.	.	/
CCOC(=O)CC1=C(C(=O)OCC)C(c2cccnc2)C(C#N)=C(N)O1 (centres undefined)	.	.	.	17	.	.	.
O=C(N/N=C/c1cccc([N+](=O)[O-])c1)c1cccc2cc[nH]c12	.	.	.	.	.	.	/
O=S(=O)(c1ccccc1Cl)N1CCC(O)(c2cccnc2)CC1	.	.	.	19.8	.	.	.
O=C(CCN1CCOCC1)N1CCCC(Nc2ccc(F)cc2)C1 (centres undefined)	.	.	.	18	.	.	.
CCOC(=O)CC[C@@]1(C(=O)OCC)C[C@@H](CC(=O)NCc2ccc(C)o2)C(=O)N2CCCC=C21	.	/	/	.	/	/	/
O=C(CNS(=O)(=O)c1ccc(Cl)s1)N1CCN(c2ccccn2)CC1	.	/	/	.	/	/	/
CC(=O)c1cccc(S(=O)(=O)N2CCC(C(=O)Oc3ccc(-c4nnco4)cc3)CC2)c1	.	.	.	22	/	/	.
CCOC(=O)N1CCN(C(=O)C[C@H]2C[C@@]3(C(=O)OC)C(=C[C@H](C(C)C)O[C@@H]3C3CC3)N(Cc3ccc4c(c3)OCO4)C2=O)CC1	.	/	/	.	/	/	/
CCOc1ccc(CN2CCNC(=O)C2CC(=O)NCc2ccccn2)cc1 (centres undefined)	.	.	.	18	.	.	.
COc1cccc(-c2cc(CNC(=O)[C@H]3O[C@@H](n4cnc(C(N)=O)n4)[C@H](O)[C@@H]3O)no2)c1	.	/	.	77	/	/	80
Cc1cccc(NC(=O)CNC(=O)[C@H]2O[C@@H](n3cnc4c(N)ncnc43)[C@H](O)[C@@H]2O)c1C	.	/	.	.	/	/	/
COCCNC(=O)[C@]1(C#N)CC(=O)N(C)[C@@H]1c1ccccc1	.	/	/	.	/	/	/
CC[n+]1c(S(=O)(=O)[O-])ccc2ccc(C)cc21	.	.	.	.	.	.	/
N#CCc1cnc2ccccc2n1	.	.	.	18.2	.	.	.
Oc1ccc(N=Nc2ccc3c(c2)OCCO3)c2cccnc12	.	.	.	20	.	.	.
CC(C)CC(C(=O)Nc1cccc(O)c1)N1C(=O)c2ccccc2C1=O (centres undefined)	.	.	.	.	.	.	/
Cc1ccc(Nc2nnc(SCC(=O)Nc3ccccc3[N+](=O)[O-])s2)cc1	.	.	.	24.9	.	.	.
O=C(c1ccc(S(=O)(=O)NCC2CCCO2)cc1)N1CCc2ccccc21 (centres undefined)	.	.	.	22.0	.	.	.
COC(=O)C1CN(CCc2ccccc2)CCS(=O)(=O)N1Cc1ccc(OC)cc1 (centres undefined)	.	/	/	.	/	/	/
CCC(=O)c1c(CC)c2n3c1CC[C@H]3CCC2	.	.	.	17	.	.	.
Cc1cccc(NC(=O)CSc2cn[nH]n2)c1	.	.	.	.	.	.	/
CC(=O)NC(=S)Nc1ccc(NC(=S)NC(=O)c2cccs2)cc1	.	.	.	.	.	.	/
CCOC(=O)C1=C(c2ccccc2)NC(N)=NC1c1ccc(OCc2ccc(Cl)cc2)c(OC)c1 (centres undefined)	.	.	.	18	.	.	17
SMILES	PRMT1 inh	PAD4 inh	TCR CD3 inh	SIAE inh	PME-1 inh	Fam108B counter	SIAE inh conf
COc1cccc(CN2CCNC(=O)C2CC(=O)NCc2cn3ccccc3n2)c1OC (centres undefined)	.	.	.	22	.	.	.
O=C(CSc1nnc(CN2CCOCC2)n1-c1ccc(Cl)cc1)N1CCc2ccccc21	.	.	.	.	.	.	/
Nc1nc2c(ncn2[C@@H]2O[C@H](C(=O)NC3CCCCC3)[C@@H](O)[C@H]2O)c(=O)[nH]1	.	/	.	49	/	/	43
COc1cccc(C(=O)/C=C/Nc2cc(C)ccc2O)c1	.	.	.	23	.	.	.
O=C(NC(Cc1ccccc1)C(=O)O)/C(=C/c1ccc(Cl)cc1)NC(=O)c1ccccc1 (centres undefined)	.	.	.	17.2	.	.	.
O=c1c2ccccc2n(Cc2ccco2)n1[C@@H](Cc1ccccc1)Cn1cc(C2CCCC2)nn1	.	/	/	.	/	/	/
COc1ccc(C(=O)OCCCN(C)C2CN(Cc3cn(Cc4ccccc4F)nn3)S(=O)(=O)C2)cc1OC (centres undefined)	.	/	/	.	/	/	/
COc1cccc(-c2nnc(SCc3cc(C)ccc3C)n2Cc2ccco2)c1	.	/	/	.	/	/	/
COc1ccc(/C=C2\CCCc3c2nc2ccccc2c3C(=O)O)cc1OC	/	.	/	/	.	.	/
